Source: PubChem
NS1 function inh = blocks influenza NS1 protein function; Potency, µM (top dose mostly 46.1 µM), without a hit: at the top dose activity, positive = more growth; 270,000 compounds, 0.4% hits; AID 2326; calls by dose curve; further: actives are rising curves; nearly all actives have a fitted effect of over 50% in size
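S. cerevisiae expressing influenza A NS1, grown in glucose, washed, then diluted 1:100 into pH 6.0 -URA galactose medium with 23 nl compound. Growth recovery read as OD600; NS1-free strain serves as control.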
RE007 growth inh = less growth of the S. pombe RE007 Vpr strain. S. pombe RE007 Vpr strain, BacTiter-Glo ATP luminescence, 24 h. AID 651644. Potency, µM (series often up to 92.2 µM), for inactives: at the top dose activity change, negative = less growth, most hits filed as inhibitors. 360,000 compounds, 0.21% hits; active means well fitted falling curve with a large enough effect; inconclusive means small, poorly fitted or top-dose-only effect; inactive means no such curve, though single readings can be large or run the other way; further: on the % scale 0 is the no-effect control and ±100 the full control effect; nearly all actives have a fitted effect of over 50% in size
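Fission yeast strain RE007, carrying one chromosomally integrated HIV-1 vpr copy, was seeded at OD 0.01 in PMG+AL medium with 23 nL pinned compound. After 24 h at 30 °C and 99% humidity, viability was read by BacTiter-Glo luminescence.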
SARS PLP yeast = SARS-CoV PLP inhibition in yeast; 330,000 compounds, 0.19% hits; S. cerevisiae expressing SARS-CoV PLpro, growth rescue; Potency, µM (series often up to 32.9 µM), for inactives: top-dose activity, positive = growth rescue, usual class: activators; calls by dose curve; further: 0% is about no effect; nearly all actives have a fitted effect of over 55% in size
Pf growth 96h = P. falciparum growth inhibition at 96 hours; P. falciparum luciferase reporter growth, 96 h; Potency, µM (titrated, usually from 28.7 µM), for the others: top-dose activity change, negative = inhibition, hits mostly inhibitors; 320,000 compounds, 6.9% hits; further: on the % scale 0 is the no-effect control and ±100 the full control effect
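Two-generation exposure (96 h) targets delayed-death phenotype. Reporter parasites carrying integrated firefly luciferase, in red cells at 2% hematocrit and 0.05% parasitemia final, kept at 37 C, 5% CO2; luminescence loss indicates inhibition.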
Pf growth 48h = P. falciparum growth inhibition at 48 hours (one generation); P. falciparum luciferase growth in erythrocytes, 48 h; Potency, µM (top dose mostly 28.7 µM), without a hit: at the highest dose activity change, negative = inhibition, most hits filed as inhibitors; 310,000 compounds, 5.9% hits; AID 504832; further: on the % scale 0 is the no-effect control and ±100 the full control effect
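Luciferase-expressing parasites in RBCs, 2% Hct / 0.1% parasitemia final; RPMI 1640 + 0.5% Albumax; 37 C, 5% CO2, one generation; luminescence read-out, lower signal = inhibition.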
* marks the source's active call; other numbers are inactive results; ? = inconclusive; / = no result given; ! = not confirmed by another sample; [ ] = remark or other dose. Sampled rows, rich in hits. Any-hit rate of the full collection: about 9.5%. Unless noted, the call rests on the fitted dose curve; in most records, active means well fitted inhibition curve with a large enough effect; inconclusive means small, poorly fitted or top-dose-only effect, or another doubt; inactive means no such curve, though single readings can be large or run the other way. Potency means the concentration at half of the fitted maximal effect.

SMILES	NS1 function inh	RE007 growth inh	SARS PLP yeast	Pf growth 96h	Pf growth 48h
CCCN1C(=O)/C(=C/C=C2\N(CC)c3ccccc3C2(C)C)SC1=S	10.5%	-2.1%	0.4%	4.15µM*	?
COc1ccc(/C=N\Nc2ncc(F)c(N3CCOCC3)n2)cc1OC	-7.3%	-3.4%	0.9%	?	?
Cc1cccc(NC(=O)CC23CC4CC(C2)CC(n2nnc(C)n2)(C4)C3)c1	-13.8%	11.9%	3.8%	13.1µM*	?
O=C(Nc1c2c(nn1-c1cccc(Cl)c1)CS(=O)(=O)C2)c1ccco1	7.8%	-4.8%	6.4%	?	-3.6%
O=C(Nc1cccc(Cl)c1)N1CCN2C(=O)c3ccccc3C12c1ccccc1 (stereo not given)	1.4%	-3.1%	?	10.4µM*	16.5µM*
CCN(CC)CCOc1ccc2c(c1)C(=NO)c1cc(OCCN(CC)CC)ccc1-2	-15.9%	-3.8%	0.8%	1.85µM*	6.57µM*
O=C(COC(=O)c1ccc(S(=O)(=O)N2CCCCC2)cc1)Nc1ccccc1Cl	/	-2.3%	-9.2%	36.0%	26.4%
COc1ccc(Cn2c(O)c(/C=N/NC(=O)c3cccnc3)c3ccccc3c2=O)cc1	/	-22.5%	?	5.22µM*	13.1µM*
CCN(C(=O)CSc1nc2n[nH]c(C)c2c(=N)n1-c1ccc(Cl)c(C)c1)c1cccc(C)c1	14.5%	23.8%	3.0%	25.6%	?
Cn1c(CN2CCN(c3ccccc3NS(C)(=O)=O)CC2)nc2ccccc21	-2.0%	-14.1%	0.7%	?	-26.1%
CC(=O)Nc1ccccc1-c1nc2ccc(C(=O)N3CCN(c4cccc(C)c4)C(C)C3)cc2[nH]c1=O (stereo not given)	-6.0%	4.0%	5.4%	6.57µM*	/
COc1ccc(O)c(/C=N/NC(=S)NCCc2ccccc2)c1	2.1%	-13.2%	-0.6%	?	2.62µM*
CCCCNC(=O)c1onc(CS(=O)(=O)c2ccccn2)c1C(=O)NCCCC	/	-8.5%	4.8%	14.7µM*	?
COc1ccc(O)c(-c2cc(C(F)(F)C(F)F)nc(-c3ccccc3)n2)c1	5.7%	-0.8%	-2.2%	2.94µM*	13.1µM*
O=S(=O)(O)C(c1ccccc1)[C@@H](O)c1ccccc1 (stereo not given in full)	2.8%	/	/	/	/
Cc1cccc[n+]1CC(=O)Nc1ccccc1	-2.7%	0.3%	1.3%	?	-14.2%
C[C@H](Cc1ccccc1)Nc1ncnc2c1ncn2[C@@H]1O[C@H](CO)[C@H](O)[C@H]1O	-3.2%	/	/	/	/
CCC1=C(c2ccc(OC)cc2)CCC(C(=O)O)C1C (stereo not given)	/	2.4%	/	/	/
COc1ccc(CCNC(=O)C2CCC(C(C)(C)C)CC2)cc1OC (stereo not given)	-43.2%	3.0%	-2.9%	?	?
CC1CCN(CC(=O)Nc2cccc(C(=O)Nc3cccc(C(F)(F)F)c3)c2)CC1	5.0%	-1.5%	-4.1%	0.928µM*	1.31µM*
CN(C)C(CNC(=O)c1ccc(S(=O)(=O)Nc2ccccc2F)cc1)c1ccccc1 (stereo not given)	3.4%	4.6%	0.1%	-17.3%	50.7%
Cc1cccc(CC(=O)Nc2ccc(C(=O)N3CCCCC3)cc2)c1	-2.6%	8.3%	-1.4%	?	24.2%
CCCN(C)C[C@H]1OCc2cnnn2CCCC(=O)N([C@H](C)CO)C[C@@H]1C	/	2.8%	/	/	/
COC(=O)c1cc(OC)c(OC)cc1NC(=O)CCc1ccc(C)o1	-44.7%	-12.5%	-0.8%	17.0%	10.4µM*
Cc1sc(NC(=O)CN(Cc2ccc(F)cc2)C(=O)C(C)(C)C)c(C(N)=O)c1C	4.9%	20.6%	11.3%	7.38µM*	-22.5%
O=C(Nc1ccc(-n2nncc2-c2ccco2)cc1)c1cc2ccccc2oc1=O	5.01µM*	6.5%	-0.1%	11.7µM*	2.9%
CC1Cc2ccccc2N1S(=O)(=O)c1cccc(C(=O)NC2CC2)c1 (stereo not given)	-7.6%	-4.1%	-1.1%	?	/
Cc1sc(N2CCN(S(=O)(=O)c3ccc4c(c3)NC(=O)CO4)CC2)nc1-c1ccccc1	15.2%	5.8%	-11.0%	9.28µM*	?
CC1(C)Cc2c(ccc3ccccc23)C(c2cc3ccccc3oc2=O)=N1	4.0%	1.1%[3.69 µM]	0.4%	10.4µM*	?
CCCCOC(=O)c1ccc(NC(=O)C(CCS(C)(=O)=O)NC(C)=O)cc1 (stereo not given)	0.5%	15.3%	11.6%	5.22µM*	56.2%
